Assay [1] can be described thus: High-throughput drug toxicity screening in the BPDCN cell line Gen2.2 (AID 1224824; call rule not given here;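 note: cells exposed to compounds for 48 h before reading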). Particulars: Gen2.2 BPDCN cells; at 45.8 µM (top of the series) unless noted. The essentials: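 Seed 500 exponentially growing Gen2.2 cells/well; add compounds by pin tool; incubate 48 h, 37 °C, 5% CO2; add CellTiter-Glo, 15 min RT; read luminescence. % activity vs DMSO (100%) and bortezomib (0%).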

Assay [2] is described as follows: High-throughput drug toxicity screening in the BPDCN cell line Cal-1 (AID 1224825; call rule not given here). To be noted: Cal-1 BPDCN cell viability, qHTS; at 45.8 µM (top of the series) unless noted. In a few lines: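 Viability of the BPDCN line Cal-1 is measured as ATP-based luminescence (CellTiter-Glo) following 48 h incubation with compounds. Percent activity uses DMSO-treated wells as 100% and 9.2 uM bortezomib as 0%.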
A general note: In qHTS, concentration-response curves come from the screen itself.

The nature of assay [3]: qHTS assay for measurement of the activity of small molecule inhibitors on Zika virus induced Caspase-3 activity in human astrocytoma cells (AID 1224859).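 Note: plate controls were ZIKV-infected untreated cells for no effect and uninfected cells for full effect.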 In a few lines:
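A cell-based luminescent caspase-3/7 assay used SNB-19 cells infected with ZIKV (2 FFU/cell) for 6 h following 1 h compound pretreatment.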

Assay [4] can be described thus: qHTS Screen of the MIPE 4.0 Collection Against Ewings Sarcoma (RDES) (AID 1259252). Note: nearly all actives have a fitted effect of over 35% in size. Note: potency is the fitted concentration of half-maximal effect. In a few lines:
(§1)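 Here, cells in 5% FBS RPMI were exposed for two days (48 h) to compound dilutions added four hours after plating. ATP-based CellTiter-Glo luminescence measured viability, normalized to vehicle and no-cell blanks.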

Assay [5] is described as follows: qHTS Screen of the MIPE 4.0 Collection Against Ewings Sarcoma (EW8) (AID 1259255).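 For viability: 100% = DMSO-treated cells and 0% = medium-only wells without cells.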 Note: nearly all actives have a fitted effect of over 35% in size. Note: potency is the fitted concentration of half-maximal effect. In a few lines:
as §1

Assay [6] is described as follows: qHTS Screen of the MIPE 4.0 Collection Against Ewings Sarcoma (TC32) (AID 1259256). Note: nearly all actives have a fitted effect of over 45% in size. Note: potency is the fitted concentration of half-maximal effect. The essentials:
as §1

The nature of assay [7]: qHTS assay to identify small molecule inhibitors of chordoma cells - UCH-1 (AID 1259355). Note: % is set by controls: 0 for no effect and ±100 for the full control effect; nearly all actives have a fitted effect of over 55% in size. The essentials: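 A 48hr growth-inhibition format: each drug tested at 15 concentrations together with added auranofin, camptothecin, doxorubicin, rubitecan and topotecan, with cell viability quantified as CellTiter-Glo luminescence.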
Assay [8] can be described thus: qHTS assay to identify small molecule inhibitors of chordoma cells - UCH-2 (AID 1259356). Note: % is set by controls: 0 for no effect and ±100 for the full control effect.
The nature of assay [9]: P-glycoprotein substrates identified in KB-8-5-11 adenocarcinoma cell line, qHTS therapeutic library screen (AID 1346987). Note: nearly all actives have a fitted effect of over 65% in size. Note: potency is the fitted concentration of half-maximal effect. In a few lines: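 In this qHTS, P-gp-rich KB-8-5-11 cells received library compounds across a concentration range. Viability was quantified by luminescence after 72 h at 37 degree C.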
Assay [10] is described as follows: qHTS Screen of the MIPE 4.0 Collection Against Ewings Sarcoma (TC71) (AID 1259253). Note: nearly all actives have a fitted effect of over 40% in size. Note: potency is the fitted concentration of half-maximal effect. In a few lines: as §1
Assay [11] can be described thus: P-glycoprotein substrates identified in KB-3-1 adenocarcinoma cell line, qHTS therapeutic library screen (AID 1346986). Note: nearly all actives have a fitted effect of over 60% in size. To be noted: KB-3-1 parental cells viability, CellTiter-Glo, 72 h; at 44.5 µM (top of the series). In a few lines:
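Using luminescence to quantify ATP, parental and P-gp-overexpressing KB cells were compared after 72 h compound titration. KB-8-5-11 was also run with the P-gp inhibitor tariquidar.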

Assay [12] is described as follows: Identifying Small Molecule Inhibitors of Pancreatic Cancer Stem Cells (Panc1, Adherent) (AID 1259362). Note: potency is the fitted concentration of half-maximal effect. To be noted: viability. The essentials:
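Adherent (2D) versus sphere (3D) formats; spheres generated 14 d in SCM beforehand. Compound transferred by pin tool after 4 h, 48 h incubation, CellTiter-Glo endpoint.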

For assay [13], the target named is Atrial natriuretic peptide receptor 1 (Homo sapiens) (UniProt P16066). The experiment in a line: Natriuretic polypeptide receptor (hNpr1) antagonism - Pilot screen (AID 1347049; calls by dose curve;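 note: HEK293 cells with hNpr1 and GloSensor cGMP luciferase stimulated by 0.1 nM hNppA; agonist-evoked cGMP luminescence read 20 min after hNppA addition; % is set by controls: 0 for no effect and ±100 for the full control effect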). The essentials: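 Cells expressing receptor plus cGMP biosensor are seeded and incubated overnight at 37C, then loaded with GloSensor reagent (2% final) at room temperature for 2 h. Library compounds go on for 30 min. A pre-read precedes agonist (hNppA, 0.1 nM final) and a 20-min readout.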

The structures appear in SMILES notation. “And” between values parts separate entries of the source, which are not always exact repeats. Equal entries are not always repeated. Results filed as inconclusive are left out. The source made the active and inactive calls. Unless noted, calls come from the whole dose curve; as a rule, active = well fitted curve in the direction sought with a large enough effect; inconclusive = small, poorly fitted or top-dose-only effect, or another doubt; inactive = no such curve, though single readings can be large; an effect the other way counts as inactive or inconclusive.

Atrial natriuretic peptide receptor 1 (Homo sapiens), sequence (P16066 whole entry, looked up): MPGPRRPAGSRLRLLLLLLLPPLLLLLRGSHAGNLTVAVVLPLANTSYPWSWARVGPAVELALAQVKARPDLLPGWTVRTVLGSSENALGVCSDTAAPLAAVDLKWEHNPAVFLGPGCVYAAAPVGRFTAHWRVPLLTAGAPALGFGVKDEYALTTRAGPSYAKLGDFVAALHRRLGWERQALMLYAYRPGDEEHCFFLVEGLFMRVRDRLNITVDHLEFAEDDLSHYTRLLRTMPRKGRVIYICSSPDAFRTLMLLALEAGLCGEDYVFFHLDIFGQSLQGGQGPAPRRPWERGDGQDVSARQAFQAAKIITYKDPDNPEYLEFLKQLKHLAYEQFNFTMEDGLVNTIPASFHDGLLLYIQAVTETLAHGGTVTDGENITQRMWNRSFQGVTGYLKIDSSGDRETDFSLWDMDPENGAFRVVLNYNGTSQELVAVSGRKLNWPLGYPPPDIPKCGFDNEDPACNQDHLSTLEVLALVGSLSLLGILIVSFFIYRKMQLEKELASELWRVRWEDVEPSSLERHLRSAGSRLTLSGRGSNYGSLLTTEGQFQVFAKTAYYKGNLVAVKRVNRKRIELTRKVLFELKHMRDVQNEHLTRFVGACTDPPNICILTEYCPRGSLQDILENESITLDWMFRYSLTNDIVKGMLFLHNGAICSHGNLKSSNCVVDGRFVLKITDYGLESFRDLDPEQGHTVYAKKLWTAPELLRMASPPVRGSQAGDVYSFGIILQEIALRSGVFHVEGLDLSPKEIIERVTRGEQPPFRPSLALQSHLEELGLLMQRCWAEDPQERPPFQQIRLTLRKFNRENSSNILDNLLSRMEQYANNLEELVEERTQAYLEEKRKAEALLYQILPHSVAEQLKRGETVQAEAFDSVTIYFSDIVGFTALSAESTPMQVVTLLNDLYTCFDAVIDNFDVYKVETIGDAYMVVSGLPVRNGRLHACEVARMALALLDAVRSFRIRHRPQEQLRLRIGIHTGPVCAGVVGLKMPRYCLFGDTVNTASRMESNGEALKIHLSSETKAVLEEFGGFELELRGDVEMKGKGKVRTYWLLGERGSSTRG

For `CC[C@H](NC(C)C)[C@H](O)c1ccc(O)c2[nH]c(=O)ccc12`, in assay [1], the cell viability, % of control (lower = more cytotoxic) came to 160%. Moreover, in [2], the viability (% of control) is 121%. In addition, the Potency result in assay [3], in assay [4], in assay [5], in assay [6], in [7] and in assay [8] was “inactive” in each case. Also, the Potency entry in assay [9] is “inactive”.
As for `COc1ccc(C(=O)CC(=O)c2ccc(C(C)(C)C)cc2)cc1`, in assay [1], the cell viability, % of control (lower = more cytotoxic) is 5.71%. The viability (% of control) in assay [2] was 5.54%. In addition, the Potency result in assay [3] and in [9] was “inactive” throughout. In addition, the Potency in [4] was 1.05 µM (active); in [10], 1.66 µM (active); in [5] it was 2.09 µM (active); in [6], 1.66 µM (active).
For `Cc1oc(=O)oc1CN1CCN(c2cc3c(cc2F)c(=O)c(C(=O)O)c2n3C(C)S2)CC1` (configuration not stated), the cell viability, % of control (lower = more cytotoxic) in assay [1] was determined as 162%. Further, the viability (% of control) in [2] is 103%. Besides, the Potency entry in assay [3], in assay [4], in assay [10], in assay [5] and in assay [9] was “inactive” each time. Moreover, in [11], the outcome was inactive.
With `C[C@@H]1CN(c2c(F)c(N)c3c(=O)c(C(=O)O)cn(C4CC4)c3c2F)C[C@H](C)N1`, the cell viability, % of control (lower = more cytotoxic) in assay [1] is 89.9% [at 23.2 µM]. In addition, the viability (% of control) in assay [2] was 107% [at 23.2 µM]. Besides, the Potency result in assay [3], in [4], in [5], in assay [6], in assay [7] and in [8] was “inactive” in each case. In addition, the Potency result in [9] is “inactive”.
Turning to `COC(=O)Nc1nc2ccc(C(=O)c3ccccc3)cc2[nH]1`, in assay [1], the cell viability, % of control (lower = more cytotoxic) was found to be 176%. The viability (% of control) in [2] is 22%. Further, the Potency entry in [3], in [7] and in assay [8] was “inactive” in each case. In addition, the Potency in assay [4] is 0.662 µM (active); in assay [5], 0.526 µM (active); in [6] it was 0.418 µM (active); in assay [9] it was 699 nM (active) and 2.96 µM (active).
Turning to `CCOC(=O)c1ccc(C#Cc2ccc3c(c2)C(C)(C)CCS3)nc1`, the cell viability, % of control (lower = more cytotoxic) in assay [1] turned out to be 379%. Besides, the viability (% of control) in [2] was 47%. Moreover, the Potency result in assay [3], in [4], in [10], in assay [5], in assay [6] and in assay [7] was “inactive” in each case. Further, the Potency entry in [9] was “inactive”.
On to `Cc1noc(NS(=O)(=O)c2ccc(N)cc2)c1C`, for which the cell viability, % of control (lower = more cytotoxic) in assay [1] came out at 138%. Further, in [2], the viability (% of control) came to 96.8%. The Potency result in assay [3], in assay [4], in [5], in assay [6], in [7] and in assay [9] was “inactive” each time. The result in assay [11] was inactive.
Regarding `COc1cc2nc(N3CCCN(C)CC3)nc(NC3CCN(Cc4ccccc4)CC3)c2cc1OC`, in assay [1], the cell viability, % of control (lower = more cytotoxic) was 9.38%. For the same compound, the viability (% of control) in assay [2] amounted to 4.13%. Further, the Potency entry in [3] and in [13] was “inactive” throughout. Further, the Potency in assay [4] is 8.33 µM (active); in [10], 10.5 µM (active); in assay [5], 7.43 µM (active); in assay [6], 5.26 µM (active); in [12] it was 2.35 µM (active); in assay [9] it was 9.35 µM (active).
In the case of `NNC(=O)c1ccncc1`, the cell viability, % of control (lower = more cytotoxic) in [1] is 88.1%. Also, in [2], the viability (% of control) is 99.3%. In addition, the Potency entry in [3], in assay [4], in assay [10], in [5], in assay [6] and in [9] was “inactive” each time.
Turning to `O=C(N[C@H](CO)[C@H](O)c1ccc([N+](=O)[O-])cc1)C(Cl)Cl`, the cell viability, % of control (lower = more cytotoxic) in [1] stood at 136%. The viability (% of control) in assay [2] was 116%. Also, the Potency result in [3], in assay [10], in assay [5], in assay [6], in assay [7] and in assay [9] was “inactive” each time. The result in [11] was inactive.
`O[C@@H](CNC[C@H](O)[C@H]1CCc2cc(F)ccc2O1)[C@@H]1CCc2cc(F)ccc2O1`: the cell viability, % of control (lower = more cytotoxic) in [1] stood at 4.81%. In addition, the viability (% of control) in assay [2] was 2.75%. Besides, the Potency entry in assay [3] was “inactive”. Further, the Potency in assay [4] is 23.5 µM (active); in assay [10] it was 20.9 µM (active); in assay [5], 20.9 µM (active); in [6], 23.5 µM (active); in [9], 20.9 µM (active).
`CCn1cc(C(=O)O)c(=O)c2cc(F)c(N3CCNCC3)nc21`: in assay [1], the cell viability, % of control (lower = more cytotoxic) stood at 194%. Also, in [2], the viability (% of control) was 114%. For the same compound, the Potency entry in assay [3], in assay [4], in assay [10], in [5], in assay [6] and in assay [7] was “inactive” in each case. The Potency result in assay [8] and in [9] was “inactive” in each case.
With `CN(C)CCc1c[nH]c2ccc(CS(=O)(=O)N3CCCC3)cc12`, in assay [1], the cell viability, % of control (lower = more cytotoxic) is 25%. Further, the viability (% of control) in assay [2] turned out to be 93.3%. Moreover, the Potency result in assay [3], in assay [10], in assay [5], in assay [6], in assay [7] and in assay [9] was “inactive” in each case.
In the case of `CCc1cc(C(N)=S)ccn1`, the cell viability, % of control (lower = more cytotoxic) in [1] amounted to 139%. Further, the viability (% of control) in assay [2] worked out at 95.1%. Further, the Potency result in assay [3], in [5], in assay [7], in assay [8] and in assay [9] was “inactive” each time. For the same compound, in [10], the Potency was 20.9 µM (active).

Values taken from PubChem BioAssay (NCATS).
